Active and inactive are the calls of the source. How the source made its calls: active means hit-call score of the fitted dose curve at least 0.9, where 1 is the maximum; inactive means score below 0.9.
What was measured:
[1] = read-out: Interferon-gamma inducible Protein 10 (IP10), CXCL10 (gene 3627); assay: BSK_hDFCGF_IP10: BioMAP Diversity Plus: hDFCGF Assay for Interferon-gamma inducible Protein 10 (IP10) Biomarker Activity (AID 2283053); conditions: primary human foreskin fibroblasts; actives raise or lower the signal
How it was run: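 ELISA quantification of IP-10 after a 24 h chemical exposure of human dermal foreskin fibroblast primary cultures. Both increases and decreases versus DMSO fitted.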

[2] = read-out: Urokinase-type plasminogen activator receptor (uPAR), PLAUR (gene 5329); assay: BSK_CASM3C_uPAR: BioMAP Diversity Plus: CASM3C Assay for Urokinase-type plasminogen activator receptor (uPAR) Biomarker Activity (AID 2283054); conditions: primary human coronary artery smooth muscle cells; actives raise or lower the signal;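 further: cell-surface uPAR protein level quantified by ELISA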
[3] = read-out: Vascular cell adhesion molecule 1 (VCAM1), VCAM1 (gene 7412); assay: BSK_CASM3C_VCAM1: BioMAP Diversity Plus: CASM3C Assay for Vascular cell adhesion molecule 1 (VCAM1) Biomarker Activity (AID 2283055); conditions: primary human coronary artery smooth muscle cells; actives raise or lower the signal;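 further: VCAM-1 protein level quantified by ELISA on the cells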
[4] = read-out: Epidermal growth factor receptor (EGFR), EGFR (gene 1956); assay: BSK_hDFCGF_EGFR: BioMAP Diversity Plus: hDFCGF Assay for Epidermal growth factor receptor (EGFR) Biomarker Activity (AID 2283057); conditions: primary human foreskin fibroblasts; actives raise or lower the signal
How it was run: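 EGFR levels by ELISA in human dermal fibroblast cultures, 24 h post-treatment, fitted bidirectionally versus DMSO. Parallel wells stained with sulforhodamine B to detect overt cytotoxicity.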

[5] = read-out: Interleukin-8 (IL8), CXCL8 (gene 3576); assay: BSK_hDFCGF_IL8: BioMAP Diversity Plus: hDFCGF Assay for Interleukin-8 (IL8) Biomarker Activity (AID 2283058); conditions: primary human foreskin fibroblasts; actives raise or lower the signal
How it was run: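 Primary human foreskin fibroblasts (hDFCGF system) dosed with chemical; IL-8 measured by ELISA 24 hours later. Bidirectional curve fitting relative to DMSO baseline; cytotoxicity tracked in parallel cultures by SRB total protein staining.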

[6] = BSK_hDFCGF_Proliferation: Cell Proliferation Assessment in the BioMAP Diversity Plus: hDFCGF Assay (AID 2283059); conditions: primary human foreskin fibroblasts;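 further: curves fitted for both rise and fall of signal versus DMSO baseline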
How it was run: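 This proliferation readout used SRB total-protein staining of human foreskin fibroblasts […], normalized to DMSO with bidirectional curve fitting.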

[7] = read-out: Macrophage colony-stimulating factor (MCSF), CSF1 (gene 1435); assay: BSK_hDFCGF_MCSF: BioMAP Diversity Plus: hDFCGF Assay for Macrophage colony-stimulating factor (MCSF) Biomarker Activity (AID 2283060); conditions: primary human foreskin fibroblasts; actives raise or lower the signal
How it was run: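 Human foreskin fibroblast primary cultures; M-CSF measured by ELISA 24 hours after chemical dosing. Bidirectional fitting relative to DMSO, with overt cytotoxicity tracked by parallel SRB total-protein staining (0.1% SRB, 10% TCA fixation, 560 nm).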

[8] = BSK_hDFCGF_SRB: Viability Assessment in the BioMAP Diversity Plus: hDFCGF Assay (AID 2283061); conditions: primary human foreskin fibroblasts;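 further: cells exposed to compound for 24 h before the read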
How it was run: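 Human foreskin fibroblasts in 96-well plates were treated 24 h. Total protein was measured by 0.1% SRB staining after 10% TCA fixation, read at 560 nm. Data were fitted bidirectionally against DMSO.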

[9] = read-out: TIMP metallopeptidase inhibitor 1 (TIMP1), TIMP1 (gene 7076); assay: BSK_hDFCGF_TIMP1: BioMAP Diversity Plus: hDFCGF Assay for TIMP metallopeptidase inhibitor 1 (TIMP1) Biomarker Activity (AID 2283062); conditions: primary human foreskin fibroblasts; actives raise or lower the signal
How it was run: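 Human foreskin fibroblast primary cultures dosed for 24 h; secreted/surface TIMP-1 quantified by ELISA. Bidirectional curve fitting against DMSO baseline; cytotoxicity tracked in parallel cultures by SRB total-protein staining.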

[10] = read-out: Monokine induced gamma interferon (MIG), CXCL9 (gene 4283); assay: BSK_hDFCGF_MIG: BioMAP Diversity Plus: hDFCGF Assay for Monokine induced gamma interferon (MIG) Biomarker Activity (AID 2283063); conditions: primary human foreskin fibroblasts; actives raise or lower the signal
How it was run: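 MIG/CXCL9 measured by ELISA 24 h after dosing primary human skin fibroblasts. Activity fitted in both directions against DMSO controls. Cytotoxicity was checked in parallel cultures by SRB staining read at 560 nm.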

[11] = read-out: Matrix Metallopeptidase 1 (MMP1), MMP1 (gene 4312); assay: BSK_hDFCGF_MMP1: BioMAP Diversity Plus: hDFCGF Assay for Matrix Metallopeptidase 1 (MMP1) Biomarker Activity (AID 2283064); conditions: primary human foreskin fibroblasts; actives raise or lower the signal
How it was run: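 ELISA read-out of MMP1 from human foreskin fibroblasts (primary skin cells), 24 h post-dose. Gain or loss of signal was fitted bidirectionally versus DMSO negative control; cytotoxicity was checked by SRB in parallel cultures.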

[12] = read-out: Vascular cell adhesion molecule 1 (VCAM1), VCAM1 (gene 7412); assay: BSK_hDFCGF_VCAM1: BioMAP Diversity Plus: hDFCGF Assay for Vascular cell adhesion molecule 1 (VCAM1) Biomarker Activity (AID 2283065); conditions: primary human foreskin fibroblasts; actives raise or lower the signal;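 on AC50: VCAM-1 protein level quantified by ELISA after 24 h chemical exposure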
How it was run: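 Human foreskin fibroblast primary cells dosed with chemical, VCAM-1 measured by ELISA at 24 h. Bidirectional curve fitting relative to DMSO as negative control/baseline.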

[13] = read-out: Plasminogen activator inhibitor-1 (PAI1), SERPINE1 (gene 5054); assay: BSK_hDFCGF_PAI1: BioMAP Diversity Plus: hDFCGF Assay for Plasminogen activator inhibitor-1 (PAI1) Biomarker Activity (AID 2283066); conditions: primary human foreskin fibroblasts; actives raise or lower the signal
How it was run: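 PAI-1 levels in human dermal foreskin fibroblasts were quantified by ELISA 24 h after dosing, with gain or loss analysed against DMSO. Overt cytotoxicity was checked by sulforhodamine B total-protein staining in parallel cultures.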

[14] = read-out: Intercellular Adhesion Molecule 1 (ICAM1), ICAM1 (gene 3383); assay: BSK_KF3CT_ICAM1: BioMAP Diversity Plus: KF3CT Assay for Intercellular Adhesion Molecule 1 (ICAM1) Biomarker Activity (AID 2283067); conditions: primary human keratinocytes with fibroblasts; actives raise or lower the signal
How it was run: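 Human keratinocyte–foreskin fibroblast co-culture was treated for 24 h. Cell-surface ICAM-1 was quantified by ELISA, fitted bidirectionally relative to DMSO. Cytotoxicity was checked in parallel cultures by SRB total-protein staining.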

[15] = read-out: Interferon-gamma inducible Protein 10 (IP10), CXCL10 (gene 3627); assay: BSK_KF3CT_IP10: BioMAP Diversity Plus: KF3CT Assay for Interferon-gamma inducible Protein 10 (IP10) Biomarker Activity (AID 2283068); conditions: primary human keratinocytes with fibroblasts; actives raise or lower the signal
How it was run: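 Signal is secreted/surface IP-10 by ELISA in a human primary skin co-culture of keratinocytes and foreskin fibroblasts, taken 24 h post-dosing; DMSO served as negative control.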

[16] = BSK_KF3CT_SRB: Viability Assessment in the BioMAP Diversity Plus: KF3CT Assay (AID 2283069); conditions: primary human keratinocytes with fibroblasts;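 further: read 24 h after compound addition; fitted for both signal gain and loss against DMSO baseline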
How it was run: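 SRB read-out at 560 nm (0.1% stain, TCA-fixed cells) gauges overt cytotoxicity in a human skin keratinocyte–fibroblast co-culture 24 h post-dosing. Signal change was fitted bidirectionally relative to DMSO control.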

[17] = read-out: Interleukin-1 alpha (IL1a), IL1A (gene 3552); assay: BSK_KF3CT_IL1a: BioMAP Diversity Plus: KF3CT Assay for Interleukin-1 alpha (IL1a) Biomarker Activity (AID 2283070); conditions: primary human keratinocytes with fibroblasts; actives raise or lower the signal
How it was run: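 Primary skin co-culture (keratinocytes, foreskin fibroblasts), 24 h exposure; ELISA for IL-1a; bidirectional curve fit vs DMSO.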

[18] = read-out: Transforming growth factor beta 1 (TGFb1), TGFB1 (gene 7040); assay: BSK_KF3CT_TGFb1: BioMAP Diversity Plus: KF3CT Assay for Transforming growth factor beta 1 (TGFb1) Biomarker Activity (AID 2283072); conditions: primary human keratinocytes with fibroblasts; actives raise or lower the signal
How it was run: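 ELISA quantifies TGF-b1 at 24 h post-dose in a primary human skin co-culture of keratinocytes and fibroblasts, with gain or loss judged against DMSO. Parallel SRB total-protein staining flags overt cytotoxicity.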

[19] = read-out: Collagen III, COL3A1 (gene 1281); assay: BSK_hDFCGF_CollagenIII: BioMAP Diversity Plus: hDFCGF Assay for Collagen III Biomarker Activity (AID 2283056); conditions: primary human foreskin fibroblasts; actives raise or lower the signal
How it was run: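 Human foreskin fibroblast primary cultures sampled 24 h after dosing; Collagen III quantified by ELISA. Signal fitted bidirectionally against DMSO baseline.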

[20] = read-out: TIMP metallopeptidase inhibitor 2 (TIMP2), TIMP2 (gene 7077); assay: BSK_KF3CT_TIMP2: BioMAP Diversity Plus: KF3CT Assay for TIMP metallopeptidase inhibitor 2 (TIMP2) Biomarker Activity (AID 2283071); conditions: primary human keratinocytes with fibroblasts; actives raise or lower the signal
How it was run: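 TIMP-2 measured by ELISA at 24 h in human keratinocyte/fibroblast primary co-cultures exposed to chemicals. Both increases and decreases were fitted against DMSO. Parallel cultures were stained with SRB for total protein as an overt-cytotoxicity check.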

Measured: AC50

Nc1ccn([C@@H]2O[C@H](CO)[C@@H](O)[C@@H]2O)c(=O)n1
active: [6] 615 nM
not listed: [19] | [20]
inactive: all other assays above

CCCC(CCC)C(=O)O
not listed: [9]
inactive: all other assays above

S=P(N1CC1)(N1CC1)N1CC1
active: [6] 18200 nM
not listed: [19]
inactive: all other assays above

CCCCCCOC(=O)CC(CC(=O)OCCCCCC)(OC(=O)CCC)C(=O)OCCCCCC
not listed: [9]
inactive: all other assays above

CCc1cccc(CC)c1N
not listed: [9] | [11]
inactive: all other assays above

COc1cc2c(c(OC)c1OC)-c1ccc(OC)c(=O)cc1[C@@H](NC(C)=O)CC2
active: [1] 4080 nM | [3] 579 nM | [6] 1000 nM | [11] 2820 nM | [12] 2320 nM
not listed: [9] | [20]
inactive: all other assays above

NCC(F)(F)C(F)(F)C(F)(F)C(F)(F)F
not listed: [18] | [19]
inactive: all other assays above
